The record followed here is PubChem BioAssay (NCI).

Molecules are shown by their SMILES. Compounds without any hit were thinned out: in the full panel of roughly 83,000, 20% have a hit.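 Testing used 96-well plates and a 48-hour single-concentration exposure. Example: -40 means 40% of the starting cells died.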 A number with no mark means an inactive call. Calls of active or inactive are those of the source. The calls were made as follows: active = growth percent below 10; inactive = the rest.

This assay relates to HL-60(TB) leukemia. Kind of assay: NCI-60 one-dose screen, 48 h (100 = growth as untreated, 0 = no growth, -100 = all killed). To be noted: 10 µM unless noted.
As for `O=C(NC(=S)N1CCN(c2ncnc3c2cnn3-c2ccccc2)CC1)c1ccc(Br)cc1`, the growth was 90.8%.
For the compound `CC(=O)Nc1ccc(-c2cn(-c3cccc(C(=O)Nc4ccc(F)c(C(F)(F)F)c4)c3)nn2)cn1`, the growth was 62.8%.
The result for `CC1=C(C(=O)Nc2ccccc2)C(c2cccc3ccccc23)n2c(nc3ccccc32)N1` (stereo not given) reads 95%.
Take `COc1ccc(/C=C/c2n(Cc3ccc4ccccc4c3)c3ccccc3[n+]2Cc2ccc3ccccc3c2)cc1`: the growth is -5.59% (active).
Consider `COc1ccc(Nc2nc(N)n(Cc3cccc(Br)c3)n2)cc1`, for which the growth is -11.4% (active).
For the compound `CN(C)c1nc(NCCNS(=O)(=O)c2ccc(C3=Nc4c(N)nc(N)nc4NC(c4ccccc4)C3)cc2)nc(Nc2ccc(F)cc2)n1` (stereo not given), the growth is -6.76% (active).
The result for `O=C(Cn1nc(-c2ccccc2)ccc1=O)NN1C(=O)c2ccccc2C1=O` reads 101%; that for `COc1ccc(-c2cc(C(=O)OCc3ccc(Br)cc3)nn2-c2ccc(S(C)(=O)=O)cc2)cc1OC`, 83.6%.
As for `CCOC(=O)/C(F)=C/C1CC1C1CCN(C(=O)OC(C)(C)C)CC1` (stereo not given), the figure is 102%.
As for `O=c1onc(-c2cc3ccccc3nc2Cl)n1-c1cccc2ccccc12`, the figure is 33.5%; as for `COc1ccc(CN2[C@H](C(=O)NCc3ccc(C(=O)NO)cc3)Cc3c([nH]c4ccccc34)[C@H]2C2CC2)cc1`, 11%; as for `O=C(CCN1C(=O)/C(=C/c2ccc(F)cc2)SC1=S)N1CCOCC1`, 86.4%.
Regarding `Cc1cccc(/C=C/c2ccc(NC(=S)NCCCCN(C)C)cc2)c1`, the growth is -37.7% (active).
In the case of `O=C(c1ccc(Cl)cc1)C1[C@H](c2ccccc2Cl)[C@@H](c2ccccc2)NC12C(=O)Nc1ccc(Br)cc12` (stereo not given in full), the growth was -43.7% (active).
Consider `CC(C)(C)OC(=O)N1C/C(=C\c2ccc(F)cc2)C(=O)/C(=C/c2ccc(F)cc2)C1`, for which the growth was -6.78% (active).
For `COc1ccc(-c2ccc(SCC(=O)NCCc3ccc(S(N)(=O)=O)cc3)nn2)cc1`, the growth is 60.5%.
Turning to `COc1ccc(C2=NN(C(=O)[C@H]3[C@@H](c4ccco4)c4sc(=O)[nH]c4S[C@@H]3C)C(c3ccc4ccccc4c3)C2)cc1` (stereo not given in full), the growth is 2.93% (active).
As for `COCOc1cc2oc(C(=O)N[C@@H](Cc3ccccc3)C(O)C(=O)NCc3ccccc3)c(C)c(=O)c2cc1OCOC` (stereo not given in full), the figure is 96.5%; as for `O=C(N/N=C/c1ccoc1)c1[nH]c2ccc(Br)cc2c1-c1ccccc1`, -27.3% (active); as for `CN1C(=O)/C(=C/c2nccs2)SC1=S`, 89%.
On to `C#CCCCNCCNc1ccnc2cc(Cl)ccc12`, for which the growth is 46.8%.
For the compound `COc1ccc2[nH]c(=O)c(CSc3nccc(-c4ccc(Cl)cc4)n3)cc2c1`, the growth was 29.3%.
As for `N#Cc1c(-c2ccc(F)cc2)nc(SCc2ccc(F)cc2)nc1N1CCNCC1`, the figure is -7.81% (active); as for `C=C1CCC2C3(C)COC(c4ccco4)OC3CCC2(C)C1CC(Sc1ccccc1)C1=CCOC1=O` (stereo not given), -21.6% (active); as for `CC1(C)CC[C@]2(C(=O)Nc3ccc(Br)cc3)CC[C@]3(C)C(=CCC4[C@@]5(C)C[C@@H](O)[C@H](O)[C@@](C)(CO)C5CC[C@]43C)C2C1` (stereo not given in full), -13.2% (active).
Take `CN1CCc2c(sc3ncnc(N/N=C/c4cn(-c5ccccc5)nc4-c4ccc(Cl)cc4)c23)C1`: the growth is -12.4% (active).
As for `Cc1cccc2cc(-c3cc(-c4ccccc4)nc(=O)[nH]3)c(Cl)nc12`, the figure is 55.3%; as for `O=C1Nc2cc(Cl)ccc2/C1=C/c1cccc(OCc2ccc(Br)cc2F)c1`, -57.8% (active).
Take `Cc1cccc(Nc2nc3ccccc3nc2/C=C/c2ccc(F)cc2)c1`: the growth is 97.3%.
The result for `COC(=O)c1cc(C(=O)C(F)(F)F)n2c3ccccc3c3ccccc3c12` reads 99.5%; that for `Cc1ncsc1-c1ccc(CNC(=O)[C@@H]2C[C@@H](O)CN2C(=O)[C@@H](NC(=O)C2(F)CC2)C(C)(C)C)c(OCCOCCOCCOCCOc2nc(Nc3cc(S(C)(=O)=O)ccc3N[C@@H](c3cccc4c3OC(F)(F)O4)c3ncccc3Cl)nc(N3CCNCC3)n2)c1`, 72%; that for `Cc1ccc(CSc2nc(Cl)c(C#N)c(-c3ccc(F)cc3)n2)cc1`, 42%.
As to `CC(/C=C1\SC(=S)N(CCCC(=O)NC(CC(C)C)C(=O)O)C1=O)=C\c1ccccc1` (stereo not given), the growth is 63.4%.
Take `COc1ccc(C(=O)Nc2sc3c(c2C#N)CCC(=O)C3)cc1C(F)(F)F`: the growth was -12% (active).
As for `CCC1(OC(=O)c2ccccc2SSCCOC(=O)CCCCC2SCC3NC(=O)NC32)C(=O)OCc2c1cc1n(c2=O)Cc2cc3ccccc3nc2-1` (stereo not given), the figure is 76.7%; as for `COc1cc(/C=C/C(=O)c2nnn(-c3ccc(Cl)cc3)c2C)cc(OC)c1OC`, -5.43% (active); as for `Cc1ccc(Nc2nnc(-c3c[nH]c4ccccc34)o2)c(C)c1`, 1.4% (active).
As for `O=c1[nH]c2ccc(Cl)cc2cc1CSc1ccc(Nc2nccc(-c3ccc4ccccc4c3)n2)cc1`, the figure is 91.4%; as for `Cc1ccc(N=Nc2c(N)nn3c(-c4cc5ccccc5oc4=O)ccnc23)cc1`, 36.4%; as for `Cn1cc(-c2cc(N)n3nc(-c4c[nH]c5ccccc45)cc3n2)c2cc(Br)ccc21`, -18.3% (active).
